Assay outcomes from PubChem.
Rows were chosen to be rich in hits. Some 2.8% of all compounds tested hit in one or more screens of this group.
Exocytosis inh – lytic granule exocytosis inhibition; AID 651702; inhibition, % at 10 µM; TALL-104 LAMP-1 surface exposure, flow cytometry; cells stimulated with thapsigargin and PMA; actives 0.66% (n = 360,000);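 active = inhibition above about 55%, limit read from the data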
PP1 counter – counter-screen for PP5 inhibitors: inhibitors of human PP1-alpha; P62136; AID 2235; purified PP1alpha, OMFP fluorescence; inhibition, % at 6.7 µM; actives 0.9% (n = 320,000);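 active = inhibition above the mean inhibition of all tested compounds plus 3 SD, computed separately for each screening campaign, cut at about 15% in these data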
SKKanGAS inh – blocks kanamycin growth of S. pyogenes SKKanGAS strain. BacTiter-Glo, 6 h. inhibition, % at 7.5 µM. actives 1.3% (n = 300,000). AID 1662;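 active = mean replicate score, as percent of positive control median, at least 50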;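 note: strain carries kanamycin resistance gene driven by streptokinase promoter and grows in 40 µg/ml kanamycin; loss of luminescence reflects streptokinase promoter inhibition or plain growth inhibition; 0% = median of DMSO wells and 100% = positive control at its reference dose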
IDE inh – cellular human IDE inhibition | HEK cells, FAbetaB cleavage, fluorescence polarization | inhibition, % at 5.59 µM | actives 0.41% (n = 320,000);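 active = percent inhibition above the average of all tested compounds plus 3 SD, set per screening campaign, cut at about 16% in these data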;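 note: IDE supplied by intact live HEK cells; FP after avidin binding of uncleaved biotin substrate so inhibition keeps polarization high; 0% = DMSO wells and 100% = 60 µM reference IDE inhibitor Ii1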
IDE act – IDE (human) activation, cell-based | P14735 | HEK cells, FAbeta-B cleavage, fluorescence polarization; 0% vehicle, 100% cell-free pure enzyme wells | activation, % at 5.96 µM | actives 0.073% (n = 340,000) | AID 493087;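 active = activation above the mean of all tested compounds plus 3 SD, set per screening campaign, cut at about 17% in these data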
PP5 primary – blocks human protein phosphatase 5 activity; P53041; purified PP5c, OMFP substrate fluorescence; inhibition, % at 6.7 µM; actives 0.18% (n = 320,000);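 active = inhibition above the campaign's mean inhibition across all tested compounds plus 3 SD, cut at about 9.5% in these data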;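 note: 0% = DMSO only and 100% = 100 µM cantharidin control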
PP1 confirm – confirmation of human PP1 phosphatase inhibitors | actives 52% (n = 1,900) | inhibition, % at 6.7 µM | shares compounds with PP1 counter | purified PP1alpha, OMFP substrate fluorescence | AID 2358;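 active = mean PP1 inhibition above a set limit taken from the earlier primary screen, cut at about 15% in these data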
PP5 inh counter – PP5 phosphatase inhibition, counter-screen for PP1 inhibitors; shares compounds with PP1 counter; purified PP5c, OMFP fluorescence; inhibition, % at 6.7 µM; actives 4% (n = 1,900); AID 2360;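 active = mean PP5 inhibition over triplicate wells above about 9.5% taken from the earlier PP1 screen, limit read from the data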
* marks the source's active call; other numbers are inactive results; x = no result given.

SMILES	Exocytosis inh	PP1 counter	SKKanGAS inh	IDE inh	IDE act	PP5 primary	PP1 confirm	PP5 inh counter
COc1ccc(CN2CCN(c3nc4ccccc4s3)CC2)cc1	-12	x	-3	x	-4	x	x	x
CCCCN(CCCC)S(=O)(=O)c1ccc(C(=O)Nc2nnc(COC)o2)cc1	2	23*	92*	1	-4	0	16*	-2
O=C(N/N=C/c1cccnc1)/C(=C\c1cccs1)NC(=O)c1ccccc1	-1	-5	0	2	2	-9	x	x
CC(C)(C)c1nc2c(s1)CCc1onc(-c3ccc(Cl)cc3)c1-2	-5	2	-1	1	1	4	x	x
O=C(CN1CCCN(Cc2ccc(F)cc2Cl)C1=O)NC1CCCCCC1	-1	43*	-1	3	2	0	-5	-5
COc1cccc(N=Nc2c(=O)[nH]n3c(=O)c4c([nH]c23)CCC4)c1	2	20*	31	2	-1	2	16*	0
OC[C@@H]1CN(Cc2cccs2)C[C@H](n2cnc3c(NC4CCC4)ncnc32)O1	3	x	x	x	x	x	x	x
O=S1(=O)CC(c2ccccc2)=NN=C(c2ccccc2)C1	-10	x	x	x	x	x	x	x
O=c1c(O)cccc2cc(O)c(O)c(O)c12	1	21*	6	7	5	2	14	-3
C#CCOCCOCCOCCNc1nc(N2CCN(C(=O)CCCCCCCCCCNC(=O)Cn3cc(CCCCCN)nn3)CC2)nc(N2CCN(C(=O)CCCCCCCCCCNC(=O)[C@H]([C@@H](C)CC)n3cc(CCCCCN)nn3)CC2)n1	0	46*	x	-2	25*	3	35*	-1
O=C(/C=C/c1ccco1)NC(=S)Nc1cccc(-c2nc3ccccc3s2)c1	-1	24*	-4	6	-6	3	10	1
CC1(C)CCCC2=C1CC1C(=O)N(N)C(=O)C1C2 (stereo not given)	-14	-4	-11	2	5	-2	x	x
N#CCCN(C(=O)COC(=O)CCN=C1NS(=O)(=O)c2ccccc21)c1ccc(F)cc1	-3	39*	-10	2	1	-1	-3	-2
O=C(Nc1ccc(S(=O)(=O)N2CCCCCC2)cc1)c1[nH]ncc1[N+](=O)[O-]	0	58*	5	-6	-3	0	16*	-4
Cc1cc(/C=N/n2cnnc2)c(C)n1-c1ccc(OCc2ccc(Cl)cc2Cl)cc1	0	27*	122*	5	-4	2	42*	0
CCOc1ccc(CNC(=O)CCn2c(=O)oc3ccccc32)cc1	-6	23*	6	1	5	3	-4	-4
N#Cc1c(-c2ccccc2)nc(SCC(=O)N2c3ccccc3Sc3ccccc32)[nH]c1=O	2	21*	73*	3	5	3	17*	-1
CSc1ccc(C2C(C(=O)c3ccco3)=C(O)C(=O)N2c2nnc(SC)s2)cc1 (stereo not given)	2	20*	28	11	-3	-1	16*	-5
COc1ccc(CC(CC(=O)O)C(=O)NCc2ccccc2)cc1 (stereo not given)	-1	-1	26	2	6	-5	x	x
CCOC(=O)CC1(C)Sc2ccccc2N1S(=O)(=O)c1ccc(C)cc1 (stereo not given)	3	x	x	x	x	x	x	x
O=C(Nc1nnc(C2CC2)o1)c1ccc(S(=O)(=O)N2CCCc3ccccc32)cc1	1	33*	91*	0	-4	2	31*	1
CC1CCc2c(N3CCC(O)CC3)c(F)cc3c(=O)c(C(=O)O)cn1c23 (stereo not given)	0	4	x	-4	4	0	x	x
CCCOC(=O)c1ccc(NC(=O)c2ccccc2OC)cc1	8	-4	-4	0	-2	2	x	x
COc1cc([N+](=O)[O-])cc(/C=N/NC(=O)CSc2ccccn2)c1O	-2	21*	-6	-2	4	0	24*	-6
C#CCOCCOCCOCCNc1nc(N2CCN(C(=O)CCCCCCCCCCNC(=O)[C@H]([C@@H](C)CC)n3cc(CCCCCN)nn3)CC2)nc(N2CCN(C(=O)CCCCCCCCCCNC(=O)[C@@H]([C@H](C)O)n3cc(C)nn3)CC2)n1	-8	54*	x	-11	39*	4	41*	0
SMILES	Exocytosis inh	PP1 counter	SKKanGAS inh	IDE inh	IDE act	PP5 primary	PP1 confirm	PP5 inh counter
CCCC(=O)Nc1cccc(NC(=O)c2cccc([N+](=O)[O-])c2C)c1	6	-6	-5	3	-3	1	x	x
CN(C(=O)COC(=O)c1ccc2c(=O)n3c(nc2c1)CCC3)c1ccccc1	-4	0	-9	-2	2	-1	x	x
COc1cc(C2Nc3cccc4cccc(c34)N2)cc(OC)c1OC(C)=O	7	7	4	-8	0	1	x	x
COc1ccc(-n2c(SCC(=O)Nc3sc4c(c3C#N)CCCC4)nnc2-c2ccccc2OC)cc1	7	18*	16	-3	2	3	4	-1
O=C(O)c1ccc(-c2nc(-c3ccccc3)c(-c3ccccc3)[nH]2)cc1	-6	4	14	2	-1	4	x	x
Cc1ccc2nc(-c3cccc(SC4CCCCC4)c3)c(NCc3ccccc3)n2c1	-4	x	x	3	9	x	x	x
O=c1cc(-c2ccc(F)cc2)[nH][nH]1	-4	-2	-11	2	-1	2	x	x
Cc1ccc(NC(=O)C2C3CCC(O3)C2C(=O)O)cc1Cl (stereo not given)	3	75*	0	-2	2	75*	12	25*
CCCCN(C)S(=O)(=O)c1ccc(C(=O)Nc2nnc(CSC)o2)cc1	3	24*	31	-5	6	1	23*	-2
CC1CCCN(C(=O)N2c3ccccc3Sc3ccccc32)C1 (stereo not given)	2	1	-4	1	6	0	x	x
CCOC(=O)C1(Cc2ccccc2C)CCCN(C(=O)c2ccc(OC)o2)C1 (stereo not given)	20	26*	1	-5	-3	4	-2	-2
COc1ccc(-c2csc(NC(=O)CCN3C(=O)C4CC=CCC4C3=O)n2)cc1OC (stereo not given)	1	26*	1	5	1	6	-4	-2
Nc1nc(-c2ccccn2)nc(N)c1Cc1c(F)cccc1Cl	1	27*	0	0	3	1	47*	-2
CC(=O)c1ccc(NC(=S)NC(=O)/C=C/c2ccco2)cc1	1	23*	7	5	-1	2	29*	-6
